{"source": "paper PMC10726135", "about": "“HNF4α isoforms regulate the circadian balance between carbohydrate and lipid metabolism in the liver”", "note": "The full ranking holds about 18,000 sequences; the median of “log2 normalized intensity” is about 0.39, and the highest 2% start at about 6.6. Shown is part of a subset that was picked to be rich in the highest values."}
{"target": "T1, HNF4alpha2 (COS-7 nuclear extract) (Homo sapiens, UniProt P41235 1-474)", "T1 sequence": "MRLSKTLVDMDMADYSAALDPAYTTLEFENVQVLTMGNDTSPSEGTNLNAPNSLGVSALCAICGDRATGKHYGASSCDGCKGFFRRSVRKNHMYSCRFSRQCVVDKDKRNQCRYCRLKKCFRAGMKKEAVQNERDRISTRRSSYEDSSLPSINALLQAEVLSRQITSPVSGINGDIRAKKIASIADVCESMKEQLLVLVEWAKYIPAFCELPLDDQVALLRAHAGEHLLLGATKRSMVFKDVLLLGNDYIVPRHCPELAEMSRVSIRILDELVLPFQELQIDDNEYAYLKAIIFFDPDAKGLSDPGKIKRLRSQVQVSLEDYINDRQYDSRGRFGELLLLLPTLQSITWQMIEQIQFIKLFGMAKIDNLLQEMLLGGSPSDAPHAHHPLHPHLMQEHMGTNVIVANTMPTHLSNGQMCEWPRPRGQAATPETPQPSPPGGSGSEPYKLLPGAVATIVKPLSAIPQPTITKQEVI", "assay": "protein-binding microarray; COS-7 nuclear extract on double-stranded Agilent 4x180k PBM; binding buffer, salt, pH and temperature not given in the material; high values mean tight binding", "settings": "chain copies: 2; label: 3' end of strand 1 on the slide; dsDNA, one strand shown", "how_it_was_run": "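A human HNF4α isoform was expressed in COS-7 cells by transient CaPO4 transfection, and nuclear extracts were prepared. These were applied to a custom Agilent SurePrint G3 4x180k array carrying ~44,000 test sequences in quadruplicate as double-stranded ~60-nt oligonucleotides, and an Agilent G2565CA scanner imaged bound HNF4α at 2-µm resolution. The background-corrected, normalized gProcessedSignal from Agilent software was used as the binding signal.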", "units": {"binding signal": "log2 normalized intensity"}}
{"sequence": "GAAGATCGCAGACTTTGGACTCTGCAAGGAGCCTAGGGAGATTAGAGTATCGGTCGA", "binding signal": 5.8}
{"sequence": "TATGTGATCAGATGTGGACAATCATTGTGCGCCTAGGGAGATTAGAGTATCGGTCGA", "binding signal": 1.53}
{"sequence": "CTCATGTGGTCCTAAAATTGACCTTTGATCGCCTAGGGAGATTAGAGTATCGGTCGA", "binding signal": 10.5}
{"sequence": "GTGCTATCTCAGCTCACTGTAACCTTTGCCGCCTAGGGAGATTAGAGTATCGGTCGA", "binding signal": 3.93}
{"sequence": "TGAGTAGTGTACGTTGTACCCCACAGGTATGCCTAGGGAGATTAGAGTATCGGTCGA", "binding signal": 2.94}
{"sequence": "ACACAATATTATGTTTTGTTATCTGTGCCAGCCTAGGGAGATTAGAGTATCGGTCGA", "binding signal": 1.17}
{"sequence": "ATGAGATACCCATTCACATGACCTTTGTCCGCCTAGGGAGATTAGAGTATCGGTCGA", "binding signal": 8.34}
{"sequence": "TGATCCAGGGCAAAGGTCATAATTTGATCCGCCTAGGGAGATTAGAGTATCGGTCGA", "binding signal": 6.34}
{"sequence": "CTTATCTTTGACCTTACCAGCCCACTCTTAGCCTAGGGAGATTAGAGTATCGGTCGA", "binding signal": 1.9}
{"sequence": "ACTGACCTTTGAGAGTCAACACTGAAATAGGCCTAGGGAGATTAGAGTATCGGTCGA", "binding signal": 1.42}
{"sequence": "AAAGTCCATATTCTTTGTTTGGATGCCAAAGCCTAGGGAGATTAGAGTATCGGTCGA", "binding signal": 1.58}
{"sequence": "TTACTATAGGTTCTACTCTCCCCAGTTCAAGCCTAGGGAGATTAGAGTATCGGTCGA", "binding signal": 3.24}
{"sequence": "CCTCAATGCTATCTCCCAGTTCTTTTGACCGCCTAGGGAGATTAGAGTATCGGTCGA", "binding signal": 2.52}
{"sequence": "TATACCTGTACACTTACAAGTGTACAAAGGGCCTAGGGAGATTAGAGTATCGGTCGA", "binding signal": 2.65}
{"sequence": "TCCTGATCTTTGACCTGGAGCATGACCCTTGCCTAGGGAGATTAGAGTATCGGTCGA", "binding signal": 4.86}
{"sequence": "GTTCTGTACTTTGGAACCTGAAAGAGCAACGCCTAGGGAGATTAGAGTATCGGTCGA", "binding signal": 3.87}
{"sequence": "GCCCCTGGCTGGGCCCTGACCTCAAGTGACGCCTAGGGAGATTAGAGTATCGGTCGA", "binding signal": 1.91}
{"sequence": "TTCACCCCATTTTGTCCCTCCCTGCAGCTGGCCTAGGGAGATTAGAGTATCGGTCGA", "binding signal": 4.07}
{"sequence": "GTGAGTGGACTTTGGTCCTGGTCAGACTTGGCCTAGGGAGATTAGAGTATCGGTCGA", "binding signal": 5.76}
{"sequence": "TTTCTCCTCTCTGGGCTTCCATTGTGATTCGCCTAGGGAGATTAGAGTATCGGTCGA", "binding signal": 1.02}
{"sequence": "AGTCATGTCTTCATGCTTTCAGCCTCTCTGGCCTAGGGAGATTAGAGTATCGGTCGA", "binding signal": 0.358}
{"sequence": "AAGAGCTGAGGAAGTGCTGACCTTTGGTCTGCCTAGGGAGATTAGAGTATCGGTCGA", "binding signal": 7.29}
{"sequence": "ATTAGAGAACATGTACTTTGTACTGCTTATGCCTAGGGAGATTAGAGTATCGGTCGA", "binding signal": 4.15}
{"sequence": "CCCGCAGTGAGGGACAAGGCTGTCCCCCATGCCTAGGGAGATTAGAGTATCGGTCGA", "binding signal": 1.6}
{"sequence": "GTCTGCCTGACTCCAGAGTCCAAACTGGGAGCCTAGGGAGATTAGAGTATCGGTCGA", "binding signal": 2.17}
{"sequence": "AAAGCCTAGGCTCCAGGGCACTGCCCTTTGGCCTAGGGAGATTAGAGTATCGGTCGA", "binding signal": 3}
{"sequence": "GTAGAGACCTGTCTTCCTGGTGACCTTTGTGCCTAGGGAGATTAGAGTATCGGTCGA", "binding signal": 7.11}
{"sequence": "GAACCTGCCCTCTGTCCCATGGTGTACAAGGCCTAGGGAGATTAGAGTATCGGTCGA", "binding signal": 1.26}
{"sequence": "CCTTGGGTCTGTAATCTCACAACTCAGAAGGCCTAGGGAGATTAGAGTATCGGTCGA", "binding signal": 0.23}
{"sequence": "TTCTGTCCTCTCAAAGTCCACCCGGCCAGCGCCTAGGGAGATTAGAGTATCGGTCGA", "binding signal": 4.04}
{"sequence": "GTTATCTATGGAACATGGACTTTGAACCTCGCCTAGGGAGATTAGAGTATCGGTCGA", "binding signal": 10.3}
{"sequence": "ATTCATTCCCTAAGATTCTGGTCAAAGGTCGCCTAGGGAGATTAGAGTATCGGTCGA", "binding signal": 7.3}
{"sequence": "TCAGAGGAATGTCTGACCAACCTGTCCAAAGCCTAGGGAGATTAGAGTATCGGTCGA", "binding signal": 0.136}
{"sequence": "CACCCAGAACTTTGACCGTTTGATTATTTGGCCTAGGGAGATTAGAGTATCGGTCGA", "binding signal": 2.56}
{"sequence": "TAGAAGCAGTGGGACAAAGGTCACAGGAAAGCCTAGGGAGATTAGAGTATCGGTCGA", "binding signal": 4.42}
{"sequence": "TCAGCCTTCTCCGCGGCGGGCCCTCGACCTGCCTAGGGAGATTAGAGTATCGGTCGA", "binding signal": -0.582}
{"sequence": "TTCAAATTCTTTGCCATGACCTTTGAAGCCGCCTAGGGAGATTAGAGTATCGGTCGA", "binding signal": 6.75}
{"sequence": "GGGGAGGGCATGGACTTTGGAATTAAGGAGGCCTAGGGAGATTAGAGTATCGGTCGA", "binding signal": 5.45}
{"sequence": "GACCAGGTTGTGAGGGAGGGCACAGGCAACGCCTAGGGAGATTAGAGTATCGGTCGA", "binding signal": -0.298}
{"sequence": "CATTCACATGACCTTTGTCCGTTCCTGCCTGCCTAGGGAGATTAGAGTATCGGTCGA", "binding signal": 5.92}
{"sequence": "CTAAGCAGGCACATTCCAGGACCTTTGCTCGCCTAGGGAGATTAGAGTATCGGTCGA", "binding signal": 4.08}
{"sequence": "GGAAACTCCATTTCCTTCTAGCTCCCCAATGCCTAGGGAGATTAGAGTATCGGTCGA", "binding signal": 3.53}
{"sequence": "GGATAATGATAAAGAGATTGGACTTTGGCCGCCTAGGGAGATTAGAGTATCGGTCGA", "binding signal": 8.99}
{"sequence": "AATTCATCTCTAAGCTACTGAAAATGACCTGCCTAGGGAGATTAGAGTATCGGTCGA", "binding signal": 3.39}
{"sequence": "TAGTAGGGTCAAAGTCTGGATCCGTTAACAGCCTAGGGAGATTAGAGTATCGGTCGA", "binding signal": 4.3}
{"sequence": "TCTGCAAGGCAACTGACCTTTGGATCTGGGGCCTAGGGAGATTAGAGTATCGGTCGA", "binding signal": 7.21}
{"sequence": "GAACTCTGACCTTTGCCCCCAGCCTCTCACGCCTAGGGAGATTAGAGTATCGGTCGA", "binding signal": 8.72}
{"sequence": "TGAGGCCCCAGTGTCAATTCTCATTCATCCGCCTAGGGAGATTAGAGTATCGGTCGA", "binding signal": -0.225}
